Data: PubChem BioAssay AID1532 (PCMD, 2009)
The campaign covered roughly 110,000 compounds. About 420 (0.38%) were called active. Rule as the data show it: active = inhibition above about 30% (passing the limit was not always enough); inconclusive = no clear call, values can overlap the other calls. For the sample, actives were picked, then their nearest neighbours and some compounds at random.

Tested on: RmlC (dTDP-4-dehydrorhamnose 3,5-epimerase) and RmlD (dTDP-4-dehydrorhamnose reductase), coupled enzyme assay
Assay: RmlC and RmlD coupled enzyme inhibitors, primary screen, biochemical, 384-well, compound mixtures, retest (AID 1532)
Conditions: 384-well mixture HTS, at 5.5 µM, stronger effect = higher value
[1] = measured here: mean retest inhibition

CCc1nnc(SCc2cccc(F)c2)nc1CC
inhibition: -1.83% (inactive)

Cc1cccc(Nc2nc(NCCO)nc(N3CCCC3)n2)c1
inhibition: -9.11% (inactive)

COCOc1cc(O)c(C(=O)/C=C/c2ccc(OCOC)c(OCOC)c2)c(OCOC)c1
inhibition: 4.09% (inactive)

COc1cc(/C=C/CO)cc(OC)c1O[C@@H]1O[C@H](CO)[C@@H](O)[C@H](O)[C@H]1O
inhibition: -10.6% (inactive)

CC(C)NC(=O)NCCCCCCS(C)=O (configuration not stated)
inhibition: -13.8% (inactive)

CCCCC1=CC2=CC(=O)C(C)(OC(=O)CC)C(=O)C2=CN1CCCOC(C)C (configuration not stated)
inhibition: 21.9% (inactive)

CC1=C(C)C(=O)OC(C(C)C2CCC3C4CC=C5CC(OC6OC(COC7OC(CO)C(O)C(O)C7O)C(O)C(O)C6O)CC(O)C5(C)C4CCC23C)C1 (configuration not stated)
inhibition: -13.2% (inactive)

C/C=C(/C)C(=O)O[C@@H]1c2cc3c(c4c2[C@@]2(CO4)C(=O)C(OC)=C(OC)C=C2C[C@@H](C)[C@H]1C)OCO3
inhibition: -2.38% (inactive)

C/C=C(\C)C(=O)NCCN1C2=NC[C@H](Cc3ccc(O)cc3)N2C[C@@H]1Cc1ccc(OC)cc1
inhibition: 6.27% (inactive)

COC(=O)CCCC1=CC2=CC(=O)C(C)(OC(=O)c3cccs3)C(=O)C2=CN1CC(C)C (configuration not stated)
inhibition: 6.81% (inactive)

O=C(C1=C[C@H](c2coc3ccccc3c2=O)C[C@H](OCc2ccc(CO)cc2)O1)N1CCN(Cc2ccccc2)CC1
inhibition: 13.6% (inactive)

C=CCNC(=O)c1ccc2c3n(nc2c1)-c1ccc(C)cc1CO3
inhibition: -4.6% (inactive)

C[C@H]1CC[C@]2(O[C@@H](CCO)C[C@@H](O)[C@@H]2O)O1
inhibition: 6.2% (inactive)

C=C1C2C[C@H](O)C(C)(C)[C@@]2(O)[C@H](O)C[C@]23C[C@@](C)(O)[C@H](CC[C@H]12)[C@H]3O (some centres not stated)
inhibition: -7.47% (inactive)

CCO[C@H]1OC(C(=O)Nc2ccccc2)=C[C@@H](C2CC2)[C@@H]1CCCO
inhibition: -2.12% (inactive)

COc1ccc(CCNC(=O)C2CC3Cn4c(nc5cc(C)c(C)cc54)C3N2C)cc1 (configuration not stated)
inhibition: 5.88% (inactive)

O=C(NCc1ccccc1)C1=C[C@@H](c2ccccc2)C[C@@H](OCCCCO)O1
inhibition: -11.4% (inactive)

COC(=O)CCCC1=CC2=C(c3ccccc3)C(=O)C(C)(OC(=O)C3CCCC3)C(=O)C2=CN1c1ccc(OC)cc1 (configuration not stated)
inhibition: 6.14% (inactive)

COc1ccc2c(c1)CC[C@@H]1[C@@H]2CC[C@]2(C)C(=O)CC[C@@H]12
inhibition: 0.97% (inactive)

C#CCOCCOCCOCCNc1nc(N2CCN(C(=O)[C@H](C(C)C)n3cc(CCO)nn3)CC2)nc(N2CCN(C(=O)[C@H]([C@@H](C)CC)n3cc(CCCN=C(N)N)nn3)CC2)n1
inhibition: 9.85% (inactive)

O=C(Oc1ccccc1)Oc1ccc2c(c1)oc(=O)c1ccccc12
inhibition: -16.4% (inactive)

CC(=O)Oc1ccc(NC(=O)CCC2CCCCC2)c(C(=O)O)c1
inhibition: 0.91% (inactive)

O=C(Nc1cc2ccccc2oc1=O)C1CCCCC1
inhibition: -8.93% (inactive)

CC(=O)Oc1ccc2c(C)c(CC(C)O)c(=O)oc2c1 (configuration not stated)
inhibition: 100% (active) | inhibition [1]: 151%

COC(=O)Cc1c(C)c2ccc(OCC(=O)NCc3ccc4c(c3)OCO4)cc2oc1=O
inhibition: 12.6% (inactive)

CC(=O)Nc1cc2ccc(OC(C)=O)cc2oc1=O
inhibition (above what the read-out allows, likely interference): 671% (active)

C=CCC1(C(=O)N(C)Cc2ccccc2)CCN(C(=O)OC(C)(C)C)CC1
inhibition: 4.78% (inactive)

NC(=O)C[C@@H]1NC(=O)CNC(=O)c2cc([N+](=O)[O-])cc(I)c2NCCC(C(N)=O)NC1=O (some centres not stated)
inhibition: -2.76% (inactive)

O=C1c2ccccc2S(=O)(=O)c2cc(N3CCN(c4ccccn4)CC3)ccc21
inhibition: -10.5% (inactive)

C=CCSc1nnc2c(n1)-c1cccc3cccc-2c13
inhibition: 10.4% (inactive)

COc1ccc(-c2nc3c(s2)CCc2onc(-c4ccc(Br)cc4)c2-3)cc1
inhibition: -14.4% (inactive)

COC(C[C@@H](O)C[C@@H](O)[C@H](C)OCc1ccccc1)OC
inhibition: 1.16% (inactive)

C=CC(COCc1ccccc1)N(Cc1ccccc1)S(=O)(=O)c1ccccc1Br (configuration not stated)
inhibition: 14.3% (inactive)

CC(C)C[C@H](CO)Nc1nc(N(C)c2cccc(Cl)c2)c2ncn(C(C)C)c2n1
inhibition: 4.1% (inactive)

NCCCC[C@@H]1NC(=O)[C@H](CCC(=O)O)NC(=O)c2cc([N+](=O)[O-])cc(I)c2NCC[C@@H](C(N)=O)NC1=O
inhibition: -2.74% (inactive)

COC(C[C@@H](O)C[C@H](O)[C@H](C)OCc1ccccc1)OC
inhibition: 8.66% (inactive)

COc1cccc(NC(=S)N(CCc2c(C)[nH]c3ccccc23)Cc2ccco2)c1
inhibition: -5.74% (inactive)

O=c1cc(-c2ccccc2)[nH]c2cc(F)ccc12
inhibition: 2.31% (inactive)

C=CCCN(Cc1ccccc1)S(=O)(=O)c1ccccc1Br
inhibition: 17.6% (inactive)

CC1CCN(c2oc(-c3ccccc3F)nc2C#N)CC1
inhibition: 19.3% (inactive)

COc1ccccc1-c1nc(C#N)c(N2CCC(C(N)=O)CC2)o1
inhibition: 31.8% (active) | inhibition [1]: 33.6%

COc1ccccc1-c1nnc(SCC(=O)N2CC(C)CC(C)C2)o1 (configuration not stated)
inhibition: -13.8% (inactive)

O=C(NC1CC1)C1=C[C@H](c2coc3ccccc3c2=O)C[C@H](OCCCCO)O1
inhibition: -32.1% (inactive)

O=C(C1=C[C@H](C2CC2)C[C@H](OCc2ccc(CO)cc2)O1)N1CCN(Cc2ccccc2)CC1
inhibition: 2.28% (inactive)

CCOC(=O)c1ccc(NC(=O)c2c(N)n(C)c(=O)[nH]c2=O)cc1
inhibition: 8.64% (inactive)

COC(=O)C1=C(C(=O)OC)[C@@H]2N(C)c3ccccc3[C@@]23C[C@@H](C(=O)OC)N(C(C)=O)C3=N1
inhibition: 1.9% (inactive)

CC1=C(N2CCN(c3ncccn3)CC2)CCC1=O
inhibition: 12.7% (inactive)

O=C1CC2(CCCC2)Oc2ccc(Cl)cc21
inhibition: 2.74% (inactive)

CC(=O)Nc1cccc(-c2cnc3ccccc3n2)c1
inhibition: 13.8% (inactive)

O=C(O)C1=C[C@H](c2cccs2)C[C@H](OCCCCO)O1
inhibition: 5.69% (inactive)
